Test results from PMC4336329 (PLoS ONE, 2015).
In all, about 310,000 compounds went through this assay and about 14,000 (4.5%) showed an effect of 50% or more. The effect is printed as a negative number. What follows is part of a selection rich in strong results, with near analogues and random picks from the rest.

target: human ether-à-go-go-related gene (hERG) potassium channel (human, UniProt Q12809); assay: primary screen, population patch clamp on CHO cells stably expressing hERG; higher = less effect of the substance
Sequence (Q12809 whole entry, looked up): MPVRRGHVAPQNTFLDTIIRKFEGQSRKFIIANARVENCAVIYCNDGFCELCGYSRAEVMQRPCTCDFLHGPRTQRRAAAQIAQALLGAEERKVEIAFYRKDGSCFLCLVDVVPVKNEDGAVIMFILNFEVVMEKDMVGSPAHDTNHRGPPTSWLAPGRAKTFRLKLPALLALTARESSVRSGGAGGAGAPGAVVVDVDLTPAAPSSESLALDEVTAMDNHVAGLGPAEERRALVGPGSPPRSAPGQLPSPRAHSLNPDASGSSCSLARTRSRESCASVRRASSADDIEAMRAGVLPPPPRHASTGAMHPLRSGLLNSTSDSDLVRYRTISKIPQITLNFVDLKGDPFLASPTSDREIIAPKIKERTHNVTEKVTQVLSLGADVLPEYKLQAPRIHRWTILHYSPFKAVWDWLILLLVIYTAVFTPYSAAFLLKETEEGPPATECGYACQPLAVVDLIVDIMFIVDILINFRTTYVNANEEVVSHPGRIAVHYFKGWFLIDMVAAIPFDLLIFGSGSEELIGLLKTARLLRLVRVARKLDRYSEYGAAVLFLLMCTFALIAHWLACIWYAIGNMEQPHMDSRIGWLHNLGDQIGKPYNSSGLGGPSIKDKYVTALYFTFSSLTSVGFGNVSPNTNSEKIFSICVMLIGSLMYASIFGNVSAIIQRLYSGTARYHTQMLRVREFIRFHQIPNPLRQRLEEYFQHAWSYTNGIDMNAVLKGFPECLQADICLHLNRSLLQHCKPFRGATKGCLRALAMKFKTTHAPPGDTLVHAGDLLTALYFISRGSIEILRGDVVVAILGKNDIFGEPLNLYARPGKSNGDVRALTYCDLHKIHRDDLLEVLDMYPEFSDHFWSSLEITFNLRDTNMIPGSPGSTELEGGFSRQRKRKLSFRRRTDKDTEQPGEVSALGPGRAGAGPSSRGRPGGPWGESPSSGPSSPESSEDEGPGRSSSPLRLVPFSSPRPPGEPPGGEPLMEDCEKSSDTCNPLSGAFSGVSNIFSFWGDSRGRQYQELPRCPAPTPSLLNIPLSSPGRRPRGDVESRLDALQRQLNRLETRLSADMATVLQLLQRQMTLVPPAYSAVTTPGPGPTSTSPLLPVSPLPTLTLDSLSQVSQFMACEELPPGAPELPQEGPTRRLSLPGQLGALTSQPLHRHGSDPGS
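Also: peak tail current of the secondary pulse compared with the same well before compound.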

Row | Structure (SMILES) | hERG current change (%, negative = inhibition) at 10uM [%]
1 | CCCCCCCCCCCCCCCC[N+](C)(C)CCN(Cc1ccc(OC)cc1)c1ncccn1.[Br-] | -75
2 | CCOc1cc(Br)c(C=O)cc1OCC | 22.1
3 | Cc1cc(SCC(=O)NCCN2C(=O)CSC2=O)nc2c(C)cccc12 | 0.207
4 | CC(C)CCNC(=O)c1ccc2c(Cl)c3c(nc2c1)CCC3 | 21.4
5 | CCCCNC(=S)N(C)/N=C/c1ccc(OCc2ccc(C(=O)OC)cc2)c(OC)c1 | 11.8
6 | CCC(C)(C)NC(=O)C(c1ccccc1)N(Cc1cccs1)C(=O)Cn1nnc2ccccc21 (stereo not drawn) | 7.58
7 | CC1(C)N=C(N)NC(Nc2ccccc2Cl)=N1 | 20.9
8 | O=C(Nc1cccnc1)c1cc(-c2ccccc2)on1 | 5.06
9 | O=S(=O)(c1cccc(C(F)(F)F)c1)N1CCC(c2nc3ccccc3[nH]2)CC1 | 0.277
10 | O=C(Oc1ccc2ccc(=O)oc2c1)c1ccccc1 | 14.2
11 | COCCN(C)Cc1nc(C(c2ccccc2)c2ccccc2)no1 | 3.28
12 | O=C(c1ccco1)N1CCN(C2CC(=O)N(c3ccc(F)c(Cl)c3)C2=O)CC1 (stereo not drawn) | -14.2
13 | COc1cccc(NC(=O)Cn2c(=O)n(CCC(=O)NC3CCN(Cc4ccccc4)CC3)c(=O)c3ccccc32)c1 | -57.6
14 | O=C(C1CCCN1S(=O)(=O)c1cccc2cccnc12)N1CCn2c1nc1ccccc12 (stereo not drawn) | -50.8
15 | CSc1n[nH]c2nc3c(c(=O)n12)C1(CCCCC1)Cc1ccccc1-3 | -13
16 | CCc1cccc(NC(=O)C2CCN(S(=O)(=O)c3ccc4c(c3)CC(C)N4C(C)=O)CC2)c1 (stereo not drawn) | 2.05
17 | CCOC(=O)CC1COCCN1C(=O)c1cc(COc2ccc(F)cc2Cl)on1 (stereo not drawn) | -23.2
18 | O=C(Nc1cccc2nsnc12)c1ccc(-c2cccc(Cl)c2)o1 | 10.4
19 | COc1ccc(C(CCNCc2ccc(OC(C)C)cc2)c2ccccc2OC)cc1 (stereo not drawn) | -76
20 | O=C(COC(=O)c1cccc(S(=O)(=O)N2CCOCC2)c1)Nc1ccc(Cl)cn1 | -61.1
21 | CCOC(=O)N1CCN(C(=O)C2CCN(C(=O)c3cc4sccc4n3CC)CC2)CC1 | -28.8
22 | O=C(c1ccc(NS(=O)(=O)c2cccc3cccnc23)cc1)N1CCCCC1 | 12
23 | Cc1ccc(OCC(=O)N(C)Cc2ccccc2)c([N+](=O)[O-])n1 | 3.95

Row | Structure (SMILES) | hERG current change (%, negative = inhibition) at 10uM [%]
24 | CC(C)CCNC(=O)C1CCN(C(=O)N(C)C)CC1 | 14.5
25 | Cc1nc2ccccn2c1C(=O)NC1CCCCC1 | 1.83
26 | Nn1c(SC/C=C/c2ccccc2)nnc1-c1cccnc1 | 23.4
27 | FC(F)(F)c1cccc(N2CCN(c3ccc4nnc(-c5ccccc5)n4n3)CC2)c1 | -4.4
28 | CC(C)CC(C(=O)NC1CCCC1)N(Cc1cccs1)C(=O)c1snc(C(N)=O)c1N (stereo not drawn) | -40.5
29 | Clc1ccc(C[n+]2cc(-c3ccccc3)n3c2CCCCC3)c(Cl)c1.[Br-] | -74.4
30 | CCOc1ccc(OCCC(=O)OCC(=O)NC2CCCCC2)cc1 | 11.4
31 | CCS(=O)(=O)Nc1cccc(C2=NN(S(C)(=O)=O)C(c3ccccc3)C2)c1 (stereo not drawn) | -14.6
32 | Cn1c2ccccc2c(=O)c2cc(C#Cc3ccccn3)ccc21 | -0.776
33 | Cc1cc2cc(CN(CCCO)S(=O)(=O)c3cccc4nsnc34)c(=O)[nH]c2cc1C | 0.493
34 | CCn1c(SCc2nc3ccccc3[nH]2)nnc1-c1ccc(OC)cc1 | -1.72
35 | Cc1ccc(C(=O)NCCc2nc3ccccc3[nH]2)cc1[N+](=O)[O-] | -31.8
36 | O=C(C1CCCN1S(=O)(=O)c1cccc2nsnc12)N1CCCCCC1 (stereo not drawn) | 7.97
37 | CCN1CCN(S(=O)(=O)c2ccc(F)c(C(=O)Nc3c(F)cc(F)cc3Br)c2)CC1 | -17.1
38 | COc1ccc(CN2CCN(c3ccccn3)CC2)c(OC)c1C.O=C(O)C(=O)O | -37.1
39 | Cc1cc(C)cc(NS(=O)(=O)c2ccc(NC(=O)C3CCCCC3C(=O)O)cc2)c1 (stereo not drawn) | 2.18
40 | CCc1nc2ccc(C(=O)N3CCN(c4ccc(Cl)cc4)CC3)cc2nc1CC | -6.46
41 | O=C(NCCc1csc(-c2cccnc2)n1)c1ccccc1Br | -4.05
42 | CCOc1ccc(-n2cc(-c3ccccc3)c3c(=O)[nH]cnc32)cc1 | 17.2
43 | C=CCNC(=O)c1c(-c2c(F)cccc2Cl)noc1C | -1.62
44 | CC(=O)OCn1ncc(N2CCOCC2)c(Br)c1=O | 16.5
45 | CC(C)CC(=O)Nc1ccccc1N1CCN(C(=O)c2ccccc2)CC1 | -17.7
46 | O=C(c1cc([N+](=O)[O-])cc([N+](=O)[O-])c1)N1CCN(C(=O)c2ccco2)CC1 | -65.3

Row | Structure (SMILES) | hERG current change (%, negative = inhibition) at 10uM [%]
47 | Cc1ccc(N2CC(C(=O)N/N=C/c3cccc([N+](=O)[O-])c3)CC2=O)cc1 (stereo not drawn) | -22.2
48 | O=C(NCCC(=O)N1CCCC1)c1ccccc1Cl | 22
49 | O=S1(=O)N(Cc2ccccc2F)CCCN1Cc1c(F)cccc1Cl | 7.29
50 | COc1ccc2c(c1)-c1c(ssc1=S)C(C)(C)N2S(=O)(=O)c1ccc(C)cc1 | 2.55
51 | Cc1ccc(C2CN(C)CC2C(=O)c2ccc(F)cc2)cc1 (stereo not drawn) | -53.2
52 | CCN1CCCC1CNC(=O)c1cc(COc2ccc(C)c(C)c2)on1 (stereo not drawn) | -65.2
53 | O=C1OCCC1Sc1nc2ccccc2c(=O)n1Cc1ccc(F)cc1 (stereo not drawn) | -75.5
54 | COc1ccc(OCC(=O)N2CCCC(CO)(CCOc3ccccc3)C2)cc1 (stereo not drawn) | -46.8
55 | O=C(NCCCN1CCOCC1)/C(=C/c1ccco1)NC(=O)c1ccccc1 | 1.44
56 | Cc1noc(/C=C/c2ccccc2F)c1S(=O)(=O)N1CCC(C(=O)N2CCN(C)CC2)CC1 | -19.5
57 | CN(C)c1ccc(P(=O)(COc2ccc([N+](=O)[O-])cc2)c2ccc(N(C)C)cc2)cc1 | -41.9
58 | CC(NC(=O)c1ccc(C#N)cc1)C1CC2CCC1C2 (stereo not drawn) | -58.8
59 | CC(C)Cn1c(-c2ccco2)nc2c(c(=O)c3ccccc3n2C)c1=O | -59.3
60 | O=C(CSc1nnc(CNC(=O)c2ccccc2)o1)c1ccc(Cl)cc1 | -30.3
61 | CCOc1ccc(CN(C)C(=O)CCl)cc1 | -1.2
62 | Cc1ccc(Cl)cc1N1CCN(C(=O)C2CCN(c3nnc(-n4cccc4)s3)CC2)CC1 | -16.4
63 | CCC(=O)N/N=C(\C)CC(=O)Nc1cccc([N+](=O)[O-])c1 | 9.57
64 | CN(CCO)c1nc2c(c(=O)n(Cc3ccc(Cl)cc3)c(=O)n2C)n1C | 3.79
65 | O=C(Nc1cccc(Cl)c1)c1cnn2cccnc12 | 7.19
66 | NS(=O)(=O)c1cccc(C(=O)NC2CCSc3ccccc32)c1 (stereo not drawn) | 7.91
67 | CCn1c(SCc2nnc(-c3ccccc3)o2)nnc1-c1ccc(S(=O)(=O)N2CCCC2)cc1 | -34.6
68 | Clc1ccc(C2=C3CCCCn4c(-c5ccccc5)c[n+](c43)C2)cc1.[Br-] | -82.1
69 | CN(C)C(=O)c1cc(C(=O)c2ccc(F)cc2Cl)c[nH]1 | 11.4

Row | Structure (SMILES) | hERG current change (%, negative = inhibition) at 10uM [%]
70 | Cc1ccc2c(c1)N(CCC(=O)NCCCN1CCCC1)C(=O)C(C)O2 (stereo not drawn) | 22.4
71 | NS(=O)(=O)c1ccc(NC(=O)c2ccc3c(c2)OCO3)cc1 | 11.3
72 | NC(=O)Cc1nc2scc(-c3ccccc3)c2c(=O)[nH]1 | 37.9
73 | COCCSc1nnc(NS(=O)(=O)c2ccc(F)cc2)s1 | 3.84
74 | COc1ccc(CCN2C(=O)CC(NNc3ccc([N+](=O)[O-])cc3)C2=O)cc1OC (stereo not drawn) | -52.8
75 | CC(C)Oc1cccc(C(=O)C2CCCN(Cc3cccn3-c3ccccn3)C2)c1 (stereo not drawn) | -78.8
76 | O=c1oc2cc(OCc3ccc(C(F)(F)F)cc3)ccc2cc1-c1ccccn1 | 10.4
77 | O=C(NCc1n[nH]c(=S)n1-c1ccc(Cl)c(Cl)c1)c1ccc(S(=O)(=O)N2CCOCC2)cc1 | 14.5
78 | Cc1cc(C)n(-c2nc(SCC(=O)O)c3c4c(sc3n2)COC(C)(C)C4)n1 | 2.48
79 | OCCC1CN(Cc2ccc(Oc3ncccn3)cc2)CCN1C1CCCC1 (stereo not drawn) | 8.16
80 | COc1cccc2c1OCC(CN1CCN(Cc3ccccc3F)C(CCO)C1)=C2 (stereo not drawn) | -19.3
81 | Cn1c(SCC(=O)Nc2ccc(Br)cc2F)nnc1-c1ccco1 | -26.7
82 | CC(=O)NC(Cc1ccc(F)cc1)C(=O)O (stereo not drawn) | -24.1
83 | CC(=O)c1sc(-c2ccc(F)cc2)cc1NS(=O)(=O)c1ccc(C)cc1 | 7.93
84 | NC(=O)c1ccc(SCC(=O)OCC(=O)NCC2CCCCC2)c([N+](=O)[O-])c1 | -5.21
85 | COc1ccc(C2=Nn3c(nnc3-c3ccc(OC)cc3)SC2)cc1 | -55
86 | CCOc1ccc(N2CC(C(=O)Nc3cc(Cl)ccc3-n3cncn3)CC2=O)cc1 (stereo not drawn) | -64.2
87 | Cc1ccc(NC(=O)C(OC(=O)c2ccc(NC(N)=O)cc2)c2ccccc2)cc1Cl (stereo not drawn) | -3.17
88 | O=S1(=O)CCN(OCc2ccc(F)cc2Cl)CC1 | 34.4
89 | O=C(CCN1CCN(C/C=C/c2ccccc2)CC1)Nc1ccc(Cl)cc1 | -78.2
90 | Cc1cccc(NC(=O)CSc2nc3ccccc3nc2N2CCCCC2)c1 | -36.5
